# From PubChem BioAssay (Tox21)
# Inconclusive results are not listed. More than one record can exist for a structure, and the calls need not agree. Activity calls are given as the source filed them. Calls follow the shape of the dose curve; as a rule, active = well fitted cell-killing curve with a large enough effect in the repeat runs; inconclusive = weak or mixed curves, or effect the other way; inactive = flat fitted curve, though single readings scatter.
# Assay: Human pregnane X receptor (PXR) small molecule agonists, qHTS cell viability counter screen (AID 1346977); also: nearly all actives have a fitted effect of over 50% in size
# Details: PXR-Luc HepG2 viability, CellTiter-Fluor, 24 h; series mostly up to 92.4 µM; activity change, negative = cytotoxicity: at the top concentration
# Text: U.S. Tox21 Program National Center for Advancing Translational Sciences [NCATS] NIH Chemical Genomics Center [NCGC] U.S. Environmental Protection Agency [EPA] National Institutes of Environmental Health Sciences [NIEHS] National Toxicology Program [NTP] U.S. Food and Drug Administration [FDA] Tox21 Assay Overview: The human pregnane X receptor (hPXR) regulates the expression of several drug metabolizing enzymes and induction of these proteins is a major mechanism for developing drug resistance in cancer. One such key enzyme catalyzing the drug metabolism is cytochrome P450 3A4 (CYP3A4). Changes in CYP3A4 expression affect drug metabolism, thereby reducing the therapeutic efficacy and altering toxicological response to a drug and which finally causes adverse drug interaction. To screen Tox21 libraries for compounds that activate hPXR-mediated CYP3A4 gene expression, PXR-Luc HepG2 cells were used. Also cytotoxicity of the compounds was tested in parallel by measuring the cell viability using CellTiter-Fluor assay system in the same wells.
# Tox21 Assay Protocol Summary: PXR-Luc HepG2 cells were dispensed at 2,000 per well in 5uL of assay medium containing 5% charcoal-stripped FBS into white solid bottom 1536-well plates (Corning Life Sciences, Corning, NY) using a Multidrop Combi (Thermo Scientific, Waltham, MA) dispenser. The assay plates were incubated at 37 C and 5% CO2 for 5hr, and then 23nL of compounds dissolved in DMSO and positive control were transferred using a Pintool station (Wako, San Diego, CA). The assay plates were incubated at 37C and 5% CO2 for 24hr. For cytotoxicity read, after 23hr incubation at 37C, 1uL CellTiter-Fluor reagent (Promega Corporation, Madison, WI) was added to each well of the assay plates using Flying Reagent Dispenser (FRD, Aurora Discovery, San Diego, CA). After 1hr incubation at 37C and 5% CO2, the fluorescence signal was quantified using a ViewLux plate reader (PerkinElmer, Shelton, CT).
# % is scaled to controls: 0 for no effect and ±100 for the full control effect; potency is read from the fitted curve at half-maximal effect.
SMILES,"activity change, negative = cytotoxicity",Potency
NS(=O)(=O)c1ccccc1Cl,22.4% (inactive),
C[C@H]1C[C@@H](O)CC(C)(C)C1,1.25% (inactive),
OCCCC1CCCCC1,23.1% (inactive),
O=C(CCCN1CCN(c2ccccn2)CC1)c1ccc(F)cc1,1.71% [at 42.5 µM] (inactive),
CC(=O)OCC(=O)[C@@]1(O)CC[C@H]2[C@@H]3CCC4=CC(=O)CC[C@]4(C)[C@H]3C(=O)C[C@@]21C,1.71% [at 42.5 µM] (inactive),
CCCCCCCCCCCCN(CCCCCCCCCCCC)CCCCCCCCCCCC,14.7% (inactive),
CCC(C)C1CCCCC1=O (stereo not given),3.92% (inactive),
O=S(O)CO,-0.852% (inactive),
Nc1c[n+](N2CCOCC2)no1,-0.0232% [at 42.5 µM] (inactive),
C[C@@H]1CCN(C(=O)[C@H](CCCN=C(N)N)NS(=O)(=O)c2cccc3c2NC[C@H](C)C3)[C@@H](C(=O)O)C1,12.6% [at 42.5 µM] (inactive),
CC(C)(O)C(=O)c1ccccc1,-0.351% (inactive),
c1ccc(CC2=NCCN2)cc1,-1.33% [at 42.5 µM] (inactive),
CC(=O)N(CC(O)CO)c1c(I)c(C(=O)NCCO)c(I)c(C(=O)NCC(O)CO)c1I (stereo not given),5.24% [at 42.5 µM] (inactive),
CC(C(=O)O)c1ccc(CC2CCCC2=O)cc1 (stereo not given),-1.59% [at 42.5 µM] (inactive),
CCOC(C)(C)C,4.39% (inactive),
C=CCOCC(CC)(CO)COCC=C,14.8% (inactive),
CC(C[N+](C)(C)C)OC(N)=O (stereo not given),5.19% [at 42.5 µM] (inactive),
CC(C)CNCC(C)C,-0.478% (inactive),
NC(=O)Nc1ccccc1,1.08% (inactive),
N=C(N)c1ccccc1,0.278% (inactive),

SMILES,"activity change, negative = cytotoxicity",Potency
NCCCNCCSP(=O)(O)O,7.22% [at 8.39 µM] (inactive),
COCCCOCCCOC,12.7% (inactive),
COC(=O)[C@@H](N)Cc1ccc(O)c(O)c1,4.15% [at 42.5 µM] (inactive),
COc1ccc2c(c1)c(CC(=O)OCC(=O)O)c(C)n2C(=O)c1ccc(Cl)cc1,2.75% [at 42.5 µM] (inactive),
COC(=O)C1=C(C)NC(C)=C(C(=O)OC)C1c1ccccc1[N+](=O)[O-],,48.6 µM (active) and inactive
NC(=O)c1ccc(N)cc1,-0.428% (inactive),
CCOC(=O)c1ccc(C)cc1,1.84% (inactive),
CC/C=C\CCOC(C)=O,4.25% (inactive),
O=C(O)COc1nn(Cc2ccccc2)c2ccccc12,8.93% [at 42.5 µM] (inactive),
CCCCC/C=C\CCC=O,14.8% (inactive),
CCn1nc(C(=O)O)c(=O)c2cc3c(cc21)OCO3,9.42% [at 42.5 µM] (inactive),
Cc1sccc1Br,7.32% [at 42.5 µM] (inactive),
CC(C)CCCC(C)N (stereo not given),10.9% [at 42.5 µM] (inactive),
Cc1cc(O)cc2c1O[C@](C)(CCC[C@H](C)CCC[C@H](C)CCCC(C)C)CC2,10.4% [at 42.5 µM] (inactive),
CC(C)NCC(O)c1ccc(NS(C)(=O)=O)cc1 (stereo not given),-1.59% (inactive),
c1cnc(N2CCN(Cc3ccc4c(c3)OCO4)CC2)nc1,-0.245% [at 42.5 µM] (inactive),
CC(=O)OC/C=C(\C)CC/C=C(\C)CCC=C(C)C,,inactive
CCCN(CCC)CCc1cccc2c1CC(=O)N2,-4.15% [at 42.5 µM] (inactive),
O=C(O)c1ccccc1OP(=O)(O)O,14% [at 42.5 µM] (inactive),
Cc1cccn2c(=O)c(-c3nnn[nH]3)cnc12,-2.85% [at 19 µM] (inactive),
